A selection: hits, their analogues and other compounds. The true share with any hit is near 4.2%.
Sfp inh = qHTS Assay for Inhibitors of Bacillus subtilis Sfp phosphopantetheinyl transferase (PPTase); Potency, µM, for inactives: largest response in the series, negative = inhibition, most hits filed as inhibitors; 4'-phosphopantetheinyl transferase ffp (Bacillus subtilis), Q9F4F7; Biochemical Sfp PPTase activity, qHTS; 310,000 tested, 3.5% active;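 further: the enzyme is Sfp with the accession as filed and its product quenches rhodamine fluorescence; potency means the concentration at half of the fitted maximal effect; 0% = enzyme reaction without inhibitor and -100% = no enzyme wells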
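Sfp 15 nM + cpd, 15 min RT; start w/ rhodamine-CoA 5 uM, BHQ-2-YbbR 12.5 uM (final); 50 mM Hepes pH 7.6, 10 mM MgCl2, 0.01% NP-40, 0.01% BSA; read 525/598 nm at 0 and 30 min.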
ALOX12 inh = Primary qHTS assay for inhibitors of human arachidonate 12S-lipoxygenase (ALOX12): Round 2. AID 1671190, 2021. Potency, µM (titrated, usually from 108 µM), inactives show at the top dose activity change, negative = inhibition, actives largely listed as inhibitors. 580,000 tested, 1.1% active. purified 12hLO, xylenol orange hydroperoxide absorbance; further: potency means the concentration at half of the fitted maximal effect; on the % scale 0 is the no-effect control and ±100 the full control effect
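Purified human 12hLO (150 nM final) in 25 mM Hepes, 0.01% Triton X-100, pH 7.0 was preincubated 15 min at room temperature with compound. Then 40 uM arachidonic acid was added, 30 min. Hydroperoxide was read by Fe-XO absorbance ratio 573/405 nm.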
VDR inhibitor = Inhibitors of the vitamin D receptor (VDR): qHTS. Vitamin D3 receptor (Homo sapiens), P11473. VDR-SRC2-3 peptide fluorescence polarization, 2 h. Potency, µM, inactives show max response, negative = inhibition, actives largely listed as inhibitors. 400,000 tested, 0.93% active; further: potency means the concentration at half of the fitted maximal effect; on the % scale 0 is the no-effect control and ±100 the full control effect
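Fluorescence polarization assay measuring small-molecule disruption of VDR binding to the coregulator peptide SRC2-3. Compounds were pin-transferred (23 nl) into the reagent mix and incubated 2 h at room temperature before reading.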
PLK1 PBD inh = qHTS for Inhibitors of PLK1-PDB (polo-like kinase 1 - polo-box domain): Primary Screen; Serine/threonine-protein kinase PLK1 (Homo sapiens), P53350; Plk1 PBD binding of FITC phosphopeptide, fluorescence polarization; Potency, µM, for inactives: max response, negative = inhibition, hits mostly inhibitors; 360,000 tested, 2.8% active; AID 720504, 2013; further: potency means the concentration at half of the fitted maximal effect; series mostly up to about 57 µM; on the % scale 0 is the no-effect control and ±100 the full control effect; nearly all actives have a fitted effect of over 65% in size
Target sequence (P53350 whole entry, looked up, the tested form may be a part): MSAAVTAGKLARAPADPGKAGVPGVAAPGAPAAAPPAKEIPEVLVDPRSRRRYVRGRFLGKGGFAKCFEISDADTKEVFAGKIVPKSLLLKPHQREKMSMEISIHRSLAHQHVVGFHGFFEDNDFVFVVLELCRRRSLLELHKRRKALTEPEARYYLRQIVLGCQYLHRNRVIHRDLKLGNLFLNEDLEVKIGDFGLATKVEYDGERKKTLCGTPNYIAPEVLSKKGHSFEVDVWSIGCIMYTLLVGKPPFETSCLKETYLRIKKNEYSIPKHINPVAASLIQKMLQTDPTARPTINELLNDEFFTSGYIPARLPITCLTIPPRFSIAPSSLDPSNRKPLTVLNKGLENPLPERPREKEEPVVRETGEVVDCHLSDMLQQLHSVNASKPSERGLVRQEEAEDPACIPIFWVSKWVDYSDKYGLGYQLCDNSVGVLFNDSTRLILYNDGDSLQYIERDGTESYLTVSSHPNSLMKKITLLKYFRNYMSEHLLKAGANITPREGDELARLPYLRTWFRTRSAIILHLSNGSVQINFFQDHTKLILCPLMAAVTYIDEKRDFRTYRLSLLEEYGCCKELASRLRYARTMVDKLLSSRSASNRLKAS
USP1-UAF1 confirm = Inhibitors of USP1/UAF1: Hit Validation in Primary Assay; 50 tested, 50% active; Ub-Rhodamine cleavage, fluorescence kinetic read; Potency, µM (doses to about 56.8 µM), without a hit: top-dose activity change, negative = inhibition, most hits filed as inhibitors; shares compounds with VDR inhibitor
VDR inh confirm = qHTS for Inhibitors of the vitamin D receptor (VDR): Hit Validation in Primary Screen; shares compounds with VDR inhibitor; VDR-coactivator inhibition assay, qHTS confirmation; Potency, µM, usual class: inhibitors; 840 tested, 89% active; AID 602199, 2012; further: potency means the concentration at half of the fitted maximal effect
VDR FP = qHTS for Inhibitors of the vitamin D receptor (VDR): Hit Validation using a Fluorescein Assay | AID 602200, 2012 | Potency, µM (series often up to 57.1 µM), for inactives: at the highest dose activity change, negative = inhibition, usual class: inhibitors | VDR-coactivator binding, fluorescein fluorescence polarization | 840 tested, 48% active | shares compounds with VDR inhibitor; further: potency means the concentration at half of the fitted maximal effect
VDR bla = qHTS for Inhibitors of the vitamin D receptor (VDR): Hit Validation using a Beta-Lactamase Assay; 840 tested, 23% active; Potency, µM (highest dose often 46.1 µM), without a hit: top-dose activity change, negative = inhibition, most hits filed as inhibitors; AID 602202, 2012; VDR beta-lactamase reporter cells, FRET ratio; cells co-treated with VDR agonist LG190178; shares compounds with VDR inhibitor; further: potency means the concentration at half of the fitted maximal effect; on the % scale 0 is the no-effect control and ±100 the full control effect
VDR viability = qHTS for Inhibitors of the vitamin D receptor (VDR): Hit Validation using a Cytotoxicity Assay; 840 tested, 18% active; shares compounds with VDR inhibitor; Potency, µM (top dose mostly 48.3 µM), for the others: at the highest dose activity change, negative = cytotoxicity, most hits filed as cytotoxic; cytotoxicity counter-screen, cell viability, qHTS;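 further: potency means the concentration at half of the fitted maximal effect; plate controls were DMSO for no effect and high-concentration cycloheximide for full effect; nearly all actives have a fitted effect of over 75% in size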
Starred values were filed as active, the others as inactive; ? = inconclusive; . = no result given; [ ] = dose if it differs, or a comment. The call rests on the fitted dose curve; in most records, active means well fitted curve in the direction sought with a large enough effect; inconclusive means small, poorly fitted or top-dose-only effect, or another doubt; inactive means no such curve, though single readings can be large; an effect the other way counts as inactive or inconclusive.

SMILES	Sfp inh	ALOX12 inh	VDR inhibitor	PLK1 PBD inh	VDR inh confirm	VDR FP	VDR bla	VDR viability	others
COc1cc(C)c2c(c1OC)C(=O)CC2	.	-13%	0%	-6%	.	.	.	.
c1ccc2c(CN3CCCCC3)csc2c1	6%	?	-1%	-3%	.	.	.	.
O=C(C1CCC(N2C(=O)C3CC=CCC3C2=O)CC1)N1CCCCC1 (stereo not given)	-3%	8%[57.4 µM]	0%	-10%	.	.	.	.
CCOC(=O)c1c(C)oc2c1c(C(c1cccnc1)N1CCOCC1)c(O)c1ccccc12 (stereo not given)	?	-8%	?	6.7µM*	16*	13µM*	?	?
CCCC(=O)NCCc1c2n(c3ccc(OC)cc13)CCCc1ccccc1-2	.	.	0%	.	.	.	.	.	USP1-UAF1 confirm=?
Cc1ccc(NC(=O)C2=C(c3ccccc3)S(=O)(=O)CCS2(=O)=O)cc1	16µM*	-17%	?	6µM*	6.3*	8.9µM*	6.5µM*	?
Nc1nc(-c2cccc(F)c2)cs1	-3%	?	35µM*	11µM*	24*	?	12%	7%
CC1(C)CC(=O)C(C(C2=C(O)CC(C)(C)CC2=O)c2ccc(O)c([N+](=O)[O-])c2)=C(O)C1	20µM*	-17%	79µM*	4.7µM*	9.5*	?	-2%	17%
Oc1cc2c(cc1C(c1ccc(Cl)c(Cl)c1)N1CCCC1)OCO2 (stereo not given)	?	4.5µM*	?	1.2µM*	3.5*	3.5µM*	?	20%
C#Cc1cccc(NC(=O)c2ccc3c(c2)C(=O)N(Cc2cccnc2)C3=O)c1	1%	1%	-8%	2%	.	.	.	.
CCc1cccc2c(C(CC(=O)NCCc3ccc(OC)c(OC)c3)c3ccccc3OC)c[nH]c12 (stereo not given)	.	16%	.	.	.	.	.	.
CC(=O)Nc1ccc2c(c1)ncn2C1CCCCC1	.	0%	-16%	3%	.	.	.	.
COc1cccc2cc(-c3nnc(SCC(=O)Nc4cc(C)ccc4C)n3N)oc12	.	19%	.	.	.	.	.	.
O=C(Nc1nnc(-c2ccccc2)s1)C1CCCN(C(=O)c2ccoc2)C1 (stereo not given)	.	.	45µM*	.	16*	8.9µM*	?	-3%
Cc1ccc(N2NC(=O)/C(=C\c3cc4c(cc3[N+](=O)[O-])OCO4)C2=O)cc1C	-17%	?	50µM*	9.5µM*	12*	?	?	-22%
CC1(C)OCC(COC(=O)Nc2cccnc2)([N+](=O)[O-])CO1	15%	0%	-17%	-15%	.	.	.	.
CCC(=O)NC(c1ccc(C)cc1)c1cc(Cl)c2cccnc2c1O (stereo not given)	.	.	-8%	.	.	.	.	.
CCn1nnc2cc(C(=O)OCc3cc(=O)oc4cc(O)ccc34)ccc21	.	-46%	.	.	.	.	.	.
COC(=O)C1=C(C)N(Cc2ccco2)C(=O)/C1=C\c1ccc([N+](=O)[O-])cc1	20µM*	?	22µM*	-27%	?	28%	-29%	?
COc1cc(S(=O)(=O)NCc2ccccn2)c(OC)cc1Cl	0%	1%	13%	-1%	.	.	.	.
Fc1cc2nccnc2cc1N1CCSCC1	13%	-14%	0%	-5%	.	.	.	.
Cc1cc(=O)cc2oc3cc(N)c(-c4c(C)cc(O)cc4O)c(C)c3nc1-2	50µM*	.	?	.	.	.	.	.	USP1-UAF1 confirm=47µM*
O=C(c1ccc(Cl)cc1)C(CN1CCCCC1)c1ccccc1 (stereo not given)	-29%	?	20µM*	?	?	22µM*	13µM*	18µM*
O=C1C2CCCCN2C(=O)N1CCCCN1CCN(c2cccc(Br)c2)CC1 (stereo not given)	3%	0%	13%	7%	.	.	.	.
CC1(c2ccccc2)N(Cc2ccccc2C#N)C(=O)OC12CCN(Cc1ccccc1F)CC2 (stereo not given)	.	-9%	.	.	.	.	.	.
SMILES	Sfp inh	ALOX12 inh	VDR inhibitor	PLK1 PBD inh	VDR inh confirm	VDR FP	VDR bla	VDR viability	others
CC(=O)N1CCN(C(=S)c2ccc(-c3ccc(Cl)cc3)o2)CC1	32µM*	?	50µM*	4.7µM*	27*	?	26%	5%
CCOC(=O)N1CCN(C(=O)c2ccc(C)c(S(=O)(=O)N3CCCCC3)c2)CC1	4%	-6%	10%	-4%	.	.	.	.
CCc1cc2c(C)ccc(C)c2nc1SCC(=O)Nc1cc(C)on1	22%	-31%	-9%	5%	.	.	.	.
CCOC(=O)C1=C(COC(=O)CNC(=O)c2cc(OC)c(OC)c(OC)c2)NC(=O)NC1C (stereo not given)	.	17%	-9%	5%	.	.	.	.
O=S(=O)(Nc1c(S(=O)(=O)c2ccccc2)c2nc3ccccc3nc2n1C1CCCCC1)c1ccccc1	-26%	40µM*	?	4.2µM*	0.35*	0.35µM*	-15%	-18%
CCOc1ccc(C(Nc2cccnc2)c2cc(Cl)c3cccnc3c2O)cc1 (stereo not given)	?	10µM*	?	4.7µM*	7.1*	?	-21%	?
Cc1ccc(C(=O)c2coc3c2C(=O)C(=O)c2ccccc2-3)cc1	45µM*	?	7.1µM*	?	4.7*	?	-22%	?
Cc1ccccc1OCCCN1C(=O)C(=O)c2cccc(C)c21	-25%	?	32µM*	?	?	11µM*	2%	20%
CCS(=O)(=O)c1ncc(Cl)c(C(=O)Nc2ccc(S(=O)(=O)N(C)c3ccccc3)cc2)n1	?	-7%	?	?	4.5*	?	?	7.5µM*
CCOc1cc(C(Nc2cc(C)ccn2)c2ccc3cccnc3c2O)ccc1OC (stereo not given)	.	?	22µM*	.	7.1*	3.5µM*	-5%	?
